Measured values reported in PubChem BioAssay AID1053 (University of Pittsburgh Molecular Library Screening Center, 2008).
“And” between values parts separate entries of the source, which are not always exact repeats. Equal entries are not always repeated.

What follows are compounds tested against Serine/threonine-protein kinase PLK1 (Homo sapiens) (UniProt P53350) (assay: Plk1 polo box domain binding inhibitors, SAR follow-up, biochemical, fluorescence polarization, purchased analogs (AID 1053)). Conditions: Plk1 PBD fluorescence polarization peptide binding; at 20 µM; stronger effect = higher value; call rule not given here.
Chain of Serine/threonine-protein kinase PLK1 (Homo sapiens) (P53350 whole entry, looked up, the tested form may be a part): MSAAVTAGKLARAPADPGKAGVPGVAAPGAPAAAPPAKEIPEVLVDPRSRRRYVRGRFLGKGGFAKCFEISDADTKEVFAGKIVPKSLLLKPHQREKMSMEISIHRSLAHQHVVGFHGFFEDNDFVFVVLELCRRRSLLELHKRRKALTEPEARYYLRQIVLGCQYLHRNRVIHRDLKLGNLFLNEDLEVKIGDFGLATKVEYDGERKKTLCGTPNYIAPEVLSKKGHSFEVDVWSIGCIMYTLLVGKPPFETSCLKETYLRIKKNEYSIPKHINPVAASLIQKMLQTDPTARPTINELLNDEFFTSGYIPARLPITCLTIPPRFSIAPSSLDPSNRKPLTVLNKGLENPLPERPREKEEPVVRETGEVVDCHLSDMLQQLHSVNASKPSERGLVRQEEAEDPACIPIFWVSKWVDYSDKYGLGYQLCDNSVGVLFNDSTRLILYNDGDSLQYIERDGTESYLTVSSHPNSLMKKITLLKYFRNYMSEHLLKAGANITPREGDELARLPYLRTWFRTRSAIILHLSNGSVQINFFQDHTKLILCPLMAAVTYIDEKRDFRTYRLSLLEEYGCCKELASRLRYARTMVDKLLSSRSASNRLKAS

inhibition, inactive:
COc1ccccc1N(/C=C1\Sc2ccccc2C1=O)C(C)=O -288% and -274%
CC(=O)N(CN1C(=O)c2ccccc2C1=O)c1ccc(C)c(Cl)c1 -39.1%
CC(=O)N(/C=C1\Sc2ccccc2C1=O)c1cc(C(F)(F)F)ccc1Cl -73.4% and -36.2%
CCOC(=O)c1ccc(NC(=O)c2c(C)cc(=O)oc2C)cc1 -118%
COC(=O)c1ccc(N(/N=C2\Sc3ccccc3C2=O)C(C)=O)cc1 -20.9%
CCOC(=O)c1ccc(NC(=O)c2ccc(Cl)c(Cl)c2)cc1 6.96%
CCCCCCC(=O)N(CN1C(=O)c2ccccc2C1=O)c1ccccc1OC -57.6%
CC(=O)N(/N=C1\Sc2ccccc2C1=O)c1ccc(Br)cc1 34.2%
O=C1NC(=O)C(=Cc2ccccc2OCCOc2ccccc2)C(=O)N1 -20.6%
CC(=O)N(/N=C1\Sc2ccccc2C1=O)c1ccccc1I -47.1%
CCOC(=O)c1ccc(NC(=O)C23CC4CC(CC(C4)C2)C3)cc1 -35.4%
CCCCOC(=O)c1ccc(N=Cc2c(O)[nH]c(=O)[nH]c2=O)cc1 44.5%
CC(=O)N(CN1C(=O)c2ccccc2C1=O)c1ccccc1C -32.5% and -28.6%
CCn1nc(-c2ccc(OC)cc2)nc2c(=O)n(C)c(=O)nc1-2 28%
CCOC(=O)c1ccc(NC(=O)C2CC(=O)NC(=NC)S2)cc1 (stereo unspecified) -37.5%
CCOC(=O)c1ccc(N=Cc2c(O)n(CC)c(=O)[nH]c2=O)cc1 -76.6%
Cc1ccc(C(=O)CN2C=CC(=C(O)NCc3ccccc3)C=C2)cc1 -52.1%
COc1ccc(N(/N=C2\Sc3ccccc3C2=O)C(C)=O)cc1 30.5%
CC(=O)N(/N=C1\Sc2ccccc2C1=O)c1ccccc1Cl -48.1%
CC(=O)N(CN1C(=O)c2ccccc2C1=O)c1ccc(F)cc1 -46.9%
CCCOC(=O)c1ccc(NC(=O)c2ccc(C)c(I)c2)cc1 -23.6%
CCn1nc(-c2ccc(C(=O)OC)cc2)nc2c(=O)n(C)c(=O)nc1-2 -9.29%
CCOC(=O)c1ccc(N=Cc2c(O)n(C3CCCCC3)c(=O)n(C3CCCCC3)c2=O)cc1 13.1%
CCOC(=O)c1ccc(NC(=O)C2CCCCC2C(=O)O)cc1 (stereo unspecified) -39.1%
COc1cc(C=C2C(=O)NC(=O)NC2=O)ccc1OCc1ccc(Cl)cc1Cl -58.1%
COc1ccc(N(/C=C2\Sc3ccccc3C2=O)C(C)=O)cc1 -312%
CC(=O)N(CN1C(=O)c2ccccc2C1=O)c1ccc(I)cc1 -50.3% and -70.1%
Cn1c(=O)[nH]c(=O)c2nc(-c3ccccc3)c(-c3ccccc3)nc21 -33.3%
CC(=O)N(CN1C(=O)c2ccccc2C1=O)c1cccc(C)c1 -35.8%
CC(=O)N(/N=C1\Sc2ccccc2C1=O)c1ccc(C)cc1C 29.2%
Cn1c(=O)c2nc(-c3ccccc3)c(=O)n(C)c2n(C)c1=O -37.8%
Cn1c(=O)[nH]c2nnc(-c3ccc4c(c3)OCO4)nc2c1=O -38.9% and 28%
CCN(CC)CCOC(=O)c1ccc(N=Cc2c(O)n(-c3c(C)cc(C)cc3C)c(=O)[nH]c2=O)cc1 -134%
CCOC(=O)c1ccc(NC(=O)C2CCC(C)CC2)cc1 (stereo unspecified) -28.3%
COc1cc(C=C2C(=O)NC(=O)NC2=O)ccc1OCc1c(C)no[n+]1[O-] -67.5%
COc1ccc(C(=O)COC(=O)c2ccc(NC(=O)c3ccccc3)cc2)cc1 40.3%
